Results on 40 compounds are retold here after PubChem BioAssay (Tox21).

The structures appear in SMILES notation. Inconclusive results are not listed. Where a call stands in place of a potency, no number is given. Values without a mark were called inactive. Activity calls are given as the source filed them. Calls come from the whole dose curve.
Potency is the fitted concentration of half-maximal effect.

This assay is described as follows: qHTS assay for small molecule agonists of the antioxidant response element (ARE) signaling pathway - cell viability counter screen (AID 743203). Note: nearly all actives have a fitted effect of over 55% in size. Particulars: ARE-bla HepG2 viability, CellTiter-Glo luminescence, 16 h; series mostly up to 73.3 µM. The text has this: National Center for Advancing Translational Sciences [NCATS]
NIH Chemical Genomics Center [NCGC]
U.S. Environmental Protection Agency [EPA]
National Institutes of Environmental Health Sciences [NIEHS]
National Toxicology Program [NTP]
U.S. Food and Drug Administration [FDA]
Oxidative stress has been implicated in the pathogenesis of a variety of diseases ranging from cancer to neurodegeneration. The antioxidant response element (ARE) signaling pathway plays an important role in the amelioration of oxidative stress. The CellSensor ARE-bla HepG2 cell line (Invitrogen) can be used for analyzing the Nrf2/antioxidant response signaling pathway. Nrf2 (NF-E2-related factor 2) and Nrf1 are transcription factors that bind to AREs and activate these genes. The CellSensor ARE-bla Hep G2 cell line contains a beta-lactamase reporter gene under control of the Antioxidant Response Element (ARE) stably integrated into HepG2 cells. The activation of the report gene under culture conditions can be detected by fluorescence intensity. This cell line has been used to screen the Tox21 10K compound library to identify agonists that induce oxidative stress. The cytotoxicity of the Tox21 compound library against the ARE-bla cell line was tested in parallel by measuring the cell viability using CellTiter-Glo assay (Promega, Madison, WI) in the same wells.
Tox21 Assay Protocol Summary:
ARE-bla HepG2 cells were dispensed at 2,000 cells/5 ul/well in 1536-well white wall/solid bottom plates using a Multidrop Combi (ThermoFisher Scientific, Waltham, MA) dispenser. After the assay plates were incubated at 37C/5% CO2 for 5 hrs, 23 nL of compounds dissolved in DMSO, positive controls or DMSO only was transferred to the assay plate by a pintool work station (Kalypsys, San Diego, CA). The plates were incubated at 37C/5% CO2 for 16 hrs, followed by addition of 4 ul/well of CellTiter-Glo reagent into the assay plates using a Flying Reagent Dispenser (Aurora Discovery, San Diego, CA). After 30 min incubation at room temperature, the luminescence intensity in the assay plates was measured using a ViewLux (PerkinElmer, Shelton, CT) plate reader.
(In general: qHTS replaces the single test concentration by a dilution series.)
For `CC(=O)SCc1ccco1`, the Potency entry is “inactive”.

`O=S(=O)(O)c1ccc(O)c2ncccc12`: the Potency entry is “inactive”.

Take `O=C(CCN1CCN2CCCC2C1)N1c2ccccc2Sc2ccc(Cl)cc21` (stereo not given): the Potency result was “inactive”.

With `CC(=O)/C(C)=C/C1C(C)=CCCC1(C)C` (stereo not given), the Potency result was “inactive”.

Consider `CC(C)(C)c1ccc(OCC2CO2)cc1` (stereo not given), for which the Potency result was “inactive”.

For the compound `OCCC1CCCCN1` (stereo not given), the Potency result is “inactive”.

`C=Cc1c(C)c2cc3[nH]c(cc4nc(cc5nc(cc1[nH]2)C(C)=C5CCC(=O)O)C(CCC(=O)O)=C4C)c(C)c3C=C`: the Potency result is “inactive”.

Take `CC(C)c1ccccc1C(C)C`: the Potency result was “inactive”.

`O=C(CC(=O)c1ccccc1)c1ccccc1`: the Potency result was “inactive”.

As for `CCN(CC)CCc1nc(-c2ccccc2)no1`, the Potency result is “inactive”.

As to `CCN(CC)CCOc1ccc2c(c1)C(=O)c1cc(OCCN(CC)CC)ccc1-2`, the Potency entry is “inactive”.

On to `CCCCc1cc2ccccc2c(OCCN(C)C)n1`, for which the Potency result is “inactive”.

For `O=C(NN1CCCC1)NS(=O)(=O)c1ccc(Cl)cc1`, the Potency entry is “inactive”.

As to `CCCCCCCCN(C)C`, the Potency entry is “inactive”.

As for `Cc1ccc(C(N)=O)cc1N`, the Potency result was “inactive”.

`Cc1c(Cn2ccnc2)c2ccccc2n1CCC(=O)O`: the Potency entry is “inactive”.

With `CCOC(=O)CC(=O)c1cc(F)c(Cl)nc1Cl`, the Potency result is “inactive”.

`O=S1(=O)c2cccc3cccc(c23)N1CCCN1CCN(c2ccc(F)cc2)CC1`: the Potency entry was “inactive”.

On to `C=C(C)C(=O)OC(C)C`, for which the Potency entry is “inactive”.

Regarding `CCN(CCO)CCCC(C)Nc1ccnc2cc(Cl)ccc12` (stereo not given), the viability change, negative = cytotoxic is -9.02% [at 8.36 µM].

As for `NCc1ccccc1`, the Potency entry was “inactive”.

`Cn1c(=O)c2c(ncn2CC(O)CO)n(C)c1=O` (stereo not given): the Potency result was “inactive”.

`O=C(O)Cc1sc(-c2ccccc2)nc1-c1ccc(Cl)cc1`: the Potency entry was “inactive”.

`Cc1occc1S`: the Potency result was “inactive”.

Take `Nc1nc(N)c2nc(CNc3ccc(C(=O)N[C@@H](CCC(=O)O)C(=O)O)cc3)cnc2n1`: the Potency is 5.1 nM (active).

Regarding `COC(=O)C(C)=O`, the Potency result was “inactive”.

For the compound `CC(O)C1CCCCC1` (stereo not given), the Potency entry was “inactive”.

On to `CN1CCC(=C2c3ccccc3C=Cc3ccccc32)CC1`, for which the Potency result was “inactive”.

On to `CC(C)NCC(O)c1cc(O)cc(O)c1` (stereo not given), for which the Potency entry is “inactive”.

`CC(C)c1cccc(C(C)C)c1NC(=O)NS(=O)(=O)c1cc(C(C)(C)O)co1`: the Potency result was “inactive”.

With `Cc1ccc(C(C)c2ccc(C)c(C)c2)cc1C`, the Potency result is “inactive”.

Regarding `COc1ccc(C(C)=O)cc1`, the Potency entry was “inactive”.

Take `O=C(O)C1CCC(C(=O)O)CC1` (stereo not given): the Potency entry is “inactive”.

As for `CCOc1nc2cccc(C(=O)O)c2n1Cc1ccc(-c2ccccc2-c2nn[nH]n2)cc1`, the Potency result is “inactive”.

Consider `COc1ccccc1OC(=O)Oc1ccccc1OC`, for which the Potency result is “inactive”.

As to `Cn1c(NCCN(CCO)CCCc2ccc([N+](=O)[O-])cc2)cc(=O)n(C)c1=O`, the Potency entry was “inactive”.

Turning to `CC(=O)O[C@H]1C[C@@H]2CC[C@@H]3[C@H](CC[C@@]4(C)[C@H]3C[C@H]([N+]3(C)CCCCC3)[C@@H]4OC(C)=O)[C@@]2(C)C[C@@H]1N1CCCCC1`, the Potency entry was “inactive”.

For the compound `C=CCCCCCC`, the Potency entry was “inactive”.

`OCC1CC2CC1C1CCC(CO)C21` (stereo not given): the Potency result is “inactive”.

As for `CC(=O)NCCCS(=O)(=O)O`, the Potency result is “inactive”.
